The values that follow come from ChEMBL document CHEMBL3988442, “University of Dundee, Small-Polar-MMV Screening Library” (2021).

For experiment [1], the target named is T1, Aspartate--tRNA(Asp/Asn) ligase (Mycobacterium tuberculosis (strain ATCC 25618 / H37Rv)) (UniProt P9WFW3). Further: in the data most compounds retested in dose-response had high values.
T1 sequence (whole entry): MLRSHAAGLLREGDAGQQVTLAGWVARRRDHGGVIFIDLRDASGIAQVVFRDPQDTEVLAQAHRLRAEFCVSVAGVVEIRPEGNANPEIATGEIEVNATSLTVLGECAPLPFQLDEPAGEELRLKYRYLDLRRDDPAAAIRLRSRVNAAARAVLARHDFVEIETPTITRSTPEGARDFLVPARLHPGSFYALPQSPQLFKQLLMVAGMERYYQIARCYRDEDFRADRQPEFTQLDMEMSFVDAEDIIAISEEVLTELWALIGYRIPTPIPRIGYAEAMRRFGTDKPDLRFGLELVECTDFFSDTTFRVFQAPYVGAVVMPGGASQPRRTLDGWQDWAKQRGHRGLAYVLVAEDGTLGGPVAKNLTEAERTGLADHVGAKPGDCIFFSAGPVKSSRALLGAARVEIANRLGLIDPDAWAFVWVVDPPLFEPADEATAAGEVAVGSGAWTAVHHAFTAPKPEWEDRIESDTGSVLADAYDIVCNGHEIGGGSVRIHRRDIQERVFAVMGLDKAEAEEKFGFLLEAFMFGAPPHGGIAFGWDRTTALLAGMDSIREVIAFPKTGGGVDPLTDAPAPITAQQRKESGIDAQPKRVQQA
The experiment is described as follows: Assay for Asp RNA synthetase-1 from Mycobacterium tuberculosis. It is filed as functional. Further details: scale not given: direction of the effect not stated beside the values. The conditions noted are these: 30 µM.

The target in experiment [2] is Shiga toxin 2 (Escherichia coli O157:H7) (UniProt P09385+P09386). The experiment is described as follows: E. coli 0.157:H7 Shiga Toxin SOP - stx2 screening assay. It is filed as functional. Further details: scale not given: direction of the effect not stated beside the values. The conditions noted are these: 30 µM.

For `CCc1nnc(CN(C)c2nc(C(C)C)nc3c2cnn3C)o1`, the Percent Effect is 5.74% in experiment [1] and -7.55% in experiment [2].

On to `CN(C)C(=O)CO[C@H]1CN(Cc2ccc(F)cc2)[C@@H]2CCCO[C@H]12`, for which the Percent Effect in experiment [1] was 5.68%; in experiment [2], -22%.

Consider `CCc1nc(CN2CCCN(C(=O)CCSC)CC2)cs1`, for which the Percent Effect was -2.35% in experiment [1] and -65.7% in experiment [2].

In the case of `CCOCC1CN(C(=O)CS(C)(=O)=O)Cc2cnn(C)c21` (stereo unspecified), the Percent Effect is 1.19% in experiment [1] and -6.98% in experiment [2].

As for `CN(Cc1ccc(Cl)s1)C1CCCN(c2cccnn2)C1` (stereo unspecified), the values for the Percent Effect in experiment [1] and in experiment [2] were 2.31% and -15%, respectively.

With `Cc1nn(C)c(Cl)c1C1CCCN1CC(=O)NCc1ccccn1` (stereo unspecified), the Percent Effect was -2.78% in experiment [1] and -10.8% in experiment [2].

With `O=C1CC(c2cccs2)c2snc(C(=O)O)c2N1` (stereo unspecified), the Percent Effect in experiment [1] is -3.23%; in experiment [2] it was -4.3%.

In the case of `CNC(=O)C1CCN(C(=O)CCn2cccn2)CC1`, the Percent Effect in experiment [1] is 6.32%; in experiment [2], 26%.

As for `COCCNC(=O)[C@H]1CN(Cc2scnc2C)C[C@H]2OCC[C@@H]12`, the Percent Effect in experiment [1] was -3.26%; in experiment [2], 0.32%.

As for `Cc1csc2ncc(-c3ccnc(N4CCCC[C@@H]4CO)n3)c(=O)n12`, the Percent Effect is -2.34% in experiment [1] and -17.1% in experiment [2].

`COc1ccccc1CCNC(=O)CN1CCCC1c1noc(C)n1` (stereo unspecified): the Percent Effect was -3.12% in experiment [1] and 34.4% in experiment [2].

Regarding `CN(Cc1ccco1)[C@@H]1CN(C(=O)c2ccnnc2)C[C@@H]2CCCO[C@@H]21`, the Percent Effect in experiment [1] is -5.22%; in experiment [2], -5.91%.

In the case of `CC(C)CCCNC(=O)Nc1ccc(F)c(C(N)=O)c1`, the Percent Effect is -3.06% in experiment [1] and -45.5% in experiment [2].

Regarding `Cc1ccc([C@]2(O)CC[C@H]3CN(Cc4cc(C)c(O)c(C)c4)C[C@H]32)nc1`, the Percent Effect was 3.29% in experiment [1] and -2.26% in experiment [2].

Take `COCC1CN(C(=O)c2cccn2C)Cc2ncnn2C1` (stereo unspecified): the Percent Effect in experiment [1] is 12.6%; in experiment [2] it was -34.6%.

`CCN1CCN(c2ccc(F)cc2C(C)NCc2noc(C)n2)CC1` (stereo unspecified): the Percent Effect in experiment [1] was -3.26%; in experiment [2] it was -6.75%.

For `CC(C)CN1C[C@@H]2CN(C(=O)[C@H]3CCCO3)C[C@@H]2C1=O`, the figures for the Percent Effect in experiment [1] and in experiment [2] were 1.02% and -18.1%, respectively.

`O=C(CC1CCCC1)NCCn1ccc(-c2ccccn2)n1`: the figures for the Percent Effect in experiment [1] and in experiment [2] were -4.3% and -5.4%, respectively.
